For one test, the system named is CRL-7250. As to the kind of experiment: Cytotoxic Profiling of Annotated Libraries Using Quantitative High-Throughput Screening (AID 1296008). Further: potency means the concentration at half of the fitted maximal effect. On max response: on the % scale 0 is the no-effect control and ±100 the full control effect. Particulars: Five cell lines viability, CellTiter-Glo ATP luminescence, 48-72 h; max response: stronger effect = lower value. The gist of the method:
(§1)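 Compounds were pin-transferred onto cells and incubated 48 or 72 hr at 37 degree Celsius, 95% humidity. CellTiter-Glo was added, plates sat 10 min at room temperature, then ATP-coupled luminescence was imaged as the viability read-out.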

The test system of a further test is HEK293. The test is described as above. The settings on record: Five cell lines viability, CellTiter-Glo ATP luminescence, 48-72 h; max response: stronger effect = lower value. Summed up: as §1
Test [1] deals with HaCat. The description is as above. Particulars: Five cell lines viability, CellTiter-Glo ATP luminescence, 48-72 h; max response: stronger effect = lower value. The gist of the method:
as §1

A further test has as its system KB-3-1. The description is as above. Particulars: Five cell lines viability, CellTiter-Glo ATP luminescence, 48-72 h; max response: stronger effect = lower value. The gist of the method: as §1
Another test relates to NIH3T3. The test is described as above. The settings on record: Five cell lines viability, CellTiter-Glo ATP luminescence, 48-72 h; max response: stronger effect = lower value. The gist of the method: as §1
The test system of test [2] is HACAT. As to the kind of experiment: qHTS assay to identify novel small-molecules to repurpose for Merkel cell carcinoma treatment (AID 1296009). The settings on record: MCC and control cell lines, CellTiter-Glo viability, 72 h; at 44.8 µM (top of the series) unless noted. Summed up:
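qHTS format: cells treated with library compounds in DMSO across 8 (NPC) or 11 (MIPE) concentrations. Readout after 72 hr at 37 degree celsius was CellTiter-Glo luminescence.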

Values joined by “and” are separate entries in the source; they are usually repeats but may differ in a detail not shown here. Equal values may be shown once. Records with an inconclusive call do not appear. Values without a mark were called inactive. Active and inactive are the calls of the source. The call rests on the fitted dose curve; in most records, active means well fitted inhibition curve with a large enough effect; inconclusive means small, poorly fitted or top-dose-only effect; inactive means flat fitted curve, though single readings scatter.
Further: nearly all actives have a fitted effect of over 60% in size.

As for `CC(=O)NCCC(=O)N[C@@H](CCC(N)=O)C(=O)N[C@@H](CO)C(=O)N[C@@H](CCC(N)=O)C(=O)N[C@@H](CCC(N)=O)C(=O)N[C@H](C(=O)N[C@@H](Cc1ccccc1)C(=O)N[C@]1(C)CCCCCCC=CCCC[C@@](C)(C(=O)N[C@@H](CCC(N)=O)C(=O)N[C@@H](CC(N)=O)C(N)=O)NC(=O)[C@H](CC(C)C)NC(=O)[C@H](CC(C)C)NC(=O)[C@@H](CCCNC(=N)N)NC(=O)[C@H](Cc2c[nH]c3ccccc23)NC(=O)[C@H](CC(C)C)NC(=O)[C@H](CC(N)=O)NC1=O)[C@H](C)O`, the max response with CRL-7250 was 1.13%; with HEK293, -2.69%; in the test on NIH3T3, 0.272%. Further, the result in the test with HaCat [1], with KB-3-1 and in the test on HACAT [2] was inactive.
In the case of `Cc1nc(C(=O)NCC(=O)O)c(O)c2ccc(Oc3ccccc3)cc12`, the max response in the test on CRL-7250 is -26.8%; with HEK293, -3.39% and -0.739%; with KB-3-1, -6.73% and -11.5%; with NIH3T3, -5.42% and -6%. Also, the compound was classed as inactive with HaCat [1] and in the test on HACAT [2].
On to `Cc1c(C(=O)Nc2ccc(N3C[C@@H](C)O[C@@H](C)C3)nc2)cccc1-c1ccc(OC(F)(F)F)cc1`, for which the values for the max response in the test on CRL-7250 and with KB-3-1 were -6.66% and -8.91%, respectively. Further, the Potency was 5.26 µM (active) with HEK293, 9.35 µM (active) in the test on HaCat [1] and 20.9 µM (active) in the test on NIH3T3.
Regarding `O=c1cc(-c2ccc(O)c(O)c2)oc2cc(O)cc(O)c12`, the results for the max response with CRL-7250 and with NIH3T3 were 4.28% and 3.33%, respectively. Further, the compound was classed as inactive with HEK293, in the test on HaCat [1], in the test on KB-3-1 and in the test with HACAT [2].
On to `O=c1[nH]nc(OCCCc2ccc(Cl)cc2)c(NCc2cccnc2)c1Br`, for which the Potency is 6.51 µM (active) in the test on CRL-7250; 3.32 µM (active) and 7.31 µM (active) in the test on HEK293; 20.9 µM (active) with HaCat [1]. Moreover, the max response with KB-3-1 is 3.09%; with NIH3T3 it was 1.68% and -21.7%.
Take `CC1(C)[C@H]2CC[C@]3(C)[C@@H](C(=O)C=C4[C@@H]5C[C@@](C)(C(=O)O)CC[C@]5(C)CC[C@]43C)[C@@]2(C)CC[C@@H]1O`: the result in the test with CRL-7250, in the test with HaCat [1] and in the test on HACAT [2] was inactive. For the same compound, the values for the max response in the test with HEK293, with KB-3-1 and with NIH3T3 were -1.55%, 1.07% and -8.32%, respectively.
With `O=C(O)C1=CO[C@@H](O[C@@H]2O[C@H](CO)[C@H](O)[C@H](O)[C@H]2O)[C@@H]2C(CO)=CC[C@H]12`, the max response was 1.58% with CRL-7250, -0.469% in the test on HaCat [1], 7.89% in the test with KB-3-1 and -17.7% in the test on NIH3T3. Further, the compound was called inactive with HEK293.
For `CC=C(C(=CC)c1ccc(O)cc1)c1ccc(O)cc1`, the max response was -2.03% in the test with CRL-7250, -14% in the test on HEK293, -8.73% with KB-3-1 and -13.5% in the test with NIH3T3. Besides, the result in the test with HaCat [1] and in the test on HACAT [2] was inactive.
As to `CN[C@@H]1[C@@H](O)[C@@H](O[C@@H]2[C@@H](O)[C@H](O[C@H]3O[C@H](CN)[C@@H](O)[C@H](O)[C@@H]3O)[C@@H](N)C[C@@H]2NC(=O)[C@@H](O)CN)OC[C@]1(C)O`, the result in the test on CRL-7250, in the test with HaCat [1], with NIH3T3 and in the test on HACAT [2] was inactive. In addition, the max response was 3.66% in the test on HEK293 and 1.73% with KB-3-1.
For `Cc1cc(NC(=O)Nc2ccc(N(C)C)cc2)c2cc(F)cc(F)c2n1`, the call with CRL-7250, in the test on HaCat [1], in the test on KB-3-1, in the test on NIH3T3 and in the test on HACAT [2] was inactive. In the test on HEK293, the Potency was 14.8 µM (active).
For the compound `N[C@@H](CC(=O)N1CCn2c(nnc2C(F)(F)F)C1)Cc1cc(F)c(F)cc1F`, the max response is -4.16% in the test on CRL-7250, 1.14% in the test with HEK293, -6.59% in the test on KB-3-1 and -2.27% in the test with NIH3T3. Also, the compound was called inactive in the test with HaCat [1] and in the test on HACAT [2].
For the compound `C=CC[N+]1([C@H]2C[C@H]3[C@@H]4CC[C@H]5C[C@H](O)[C@@H](N6CCOCC6)C[C@]5(C)[C@@H]4CC[C@]3(C)[C@H]2OC(C)=O)CCCC1`, the call in the test with CRL-7250, with HaCat [1] and in the test with HACAT [2] was inactive. For the same compound, the max response with HEK293 was -1.88%; with KB-3-1 it was 8.47%; with NIH3T3, 4.84%.
With `CC1C(=O)OC2C(O)C34C5CC(C(C)(C)C)C36C(OC(=O)C6O)OC4(C(=O)O5)C12O` (stereo not drawn), the outcome with CRL-7250, in the test on HaCat [1], in the test on KB-3-1 and with HACAT [2] was inactive. Besides, the figures for the max response in the test on HEK293 and in the test with NIH3T3 were -2.56% and -22.7%, respectively.
With `NC(N)=Nc1nc(CSCCC(N)=NS(N)(=O)=O)cs1`, the max response was -0.357% in the test on CRL-7250, -1.73% in the test on HEK293 and 6.28% with KB-3-1. The compound was called inactive with HaCat [1], with NIH3T3 and in the test on HACAT [2].
For `CC1(C)CC(=O)c2c(C(F)(F)F)nn(-c3ccc(C(N)=O)c(NC4CCC(O)CC4)c3)c2C1` (stereo not drawn), the Potency is 0.259 µM (active) in the test on CRL-7250; 52.6 nM (active) and 58 nM (active) with HEK293; 132 nM (active) and 231 nM (active) with HaCat [1]; 0.105 µM (active) in the test on KB-3-1; 235 nM (active) and 184 nM (active) in the test with NIH3T3.
For the compound `O=C(O)CCC=CCC[C@@H]1[C@H](N2CCCCC2)[C@@H](O)C[C@@H]1OCc1ccc(-c2ccccc2)cc1`, the call in the test with CRL-7250, with HaCat [1], in the test with KB-3-1 and with HACAT [2] was inactive. The max response is -1.41% in the test on HEK293 and 3.59% in the test with NIH3T3.
As for `CCC(=O)NCC[C@@H]1CCc2ccc3c(c21)CCO3`, the results for the max response in the test on CRL-7250, in the test with HEK293 and with KB-3-1 were -4.42%, -0.876% and -2.73%, respectively. The result with HaCat [1], in the test on NIH3T3 and with HACAT [2] was inactive.

These data come from PubChem BioAssay (NCATS).
